Counter-ions that a name gives are not always drawn.
Tested on: Saccharomyces cerevisiae
Assay: fraction of cells in G1 phase (DNA content, flow cytometry); higher = more cells with unreplicated DNA (G1 delay)
Conditions: temperature: 30 C; YPD; JTY2953 pdr5 snq2 (sensitized); drug added to: cultures diluted from stationary phase; 6-7 h
Procedure, shortened: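 S. cerevisiae in YPD at 30°C was dosed with library drugs, using a final 20 µg/ml for sensitized JTY2953 diluted 1∶200 from overnight and fixed at 6–7 h, or dosing dividing JTY2953 (fixed at 6 h) and BY4741 (fixed at 4.33 h). Ethanol-fixed, SYTOX Green-stained cells were read by flow cytometry (10,000 events). The G1 fraction is taken as the Dean-Jett-Fox G1 peak area divided by the G1 and G2/M areas combined.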

Cc1c(-c2cnccn2)ssc1=S [Oltipraz] (88.3617 µM)
fraction of cells in G1 phase: 0.503

Nc1ccc(S(=O)(=O)Nc2ncccn2)cc1 [Sulfadiazine] (79.9102 µM)
fraction of cells in G1 phase: 0.521

CC(C)Cn1cnc2c(N)nc3ccccc3c21 [Imiquimod] (83.2257 µM)
fraction of cells in G1 phase: 0.484

COc1cccc2c1C(=O)c1c(O)c3c(c(O)c1C2=O)C[C@@](O)(C(C)=O)C[C@@H]3O[C@H]1C[C@H](N)[C@H](O)[C@H](C)O1 [Daunorubicin HCl] (37.9123 µM)
fraction of cells in G1 phase: 0.596

CCOC(=O)[N-]c1c[n+](N2CCOCC2)no1 [Molsidomine] (82.564 µM)
fraction of cells in G1 phase: 0.543

C/C=C/c1ccc(OC)cc1 [Anethole, trans-] (134.947 µM)
fraction of cells in G1 phase: 0.525

CC(N/C(=N\C#N)Nc1ccncc1)C(C)(C)C (centres undefined) [Pinacidil] (81.5229 µM)
fraction of cells in G1 phase: 0.51

Cc1c(C)c2c(c(C)c1O)CCC(C)(COc1ccc(CC3SC(=O)NC3=O)cc1)O2 (centres undefined) [Troglitazone] (45.2949 µM)
fraction of cells in G1 phase: 0.591

Cc1ccccc1C(OCCN(C)C)c1ccccc1 (centres undefined) [Orphenadrine citrate] (43.3369 µM)
fraction of cells in G1 phase: 0.522

CCn1cc(C(=O)O)c(=O)c2cc(F)c(N3CCN(C)CC3)cc21 [Pefloxacine mesylate] (59.9942 µM)
fraction of cells in G1 phase: 0.465

CC1(C)O[C@@H]2C[C@H]3[C@@H]4C[C@H](F)C5=CC(=O)C=C[C@]5(C)[C@@]4(F)[C@@H](O)C[C@]3(C)[C@]2(C(=O)CO)O1 [Fluocinolone acetonide] (44.1989 µM)
fraction of cells in G1 phase: 0.48

COc1ccc2c3c1O[C@H]1C[C@@H](O)C=C[C@@]31CCN(C)C2 [Galanthamine HBr] (69.5987 µM)
fraction of cells in G1 phase: 0.538

C[C@H]1O[C@@H](n2cc(F)c(=O)[nH]c2=O)[C@H](O)[C@@H]1O [Doxifluridine] (81.2358 µM)
fraction of cells in G1 phase: 0.479

CC(=O)SCC(Cc1ccccc1)C(=O)NCC(=O)OCc1ccccc1 (centres undefined) [Racecadotril] (51.8826 µM)
fraction of cells in G1 phase: 0.509

Nc1nnc(-c2cccc(Cl)c2Cl)c(N)n1 [Lamotrigine] (78.0958 µM)
fraction of cells in G1 phase: 0.493

CC1COc2c(N3CCN(C)CC3)c(F)cc3c(=O)c(C(=O)O)cn1c23 (centres undefined) [Ofloxacin] (55.344 µM)
fraction of cells in G1 phase: 0.505

CN1CCC(=C2c3ccccc3CC(=O)c3sccc32)CC1 [Ketotifen fumarate] (64.6343 µM)
fraction of cells in G1 phase: 0.496

CCC1=C[C@@H]2CN(C1)Cc1c([nH]c3ccccc13)[C@@](C(=O)OC)(c1cc3c(cc1OC)N(C)[C@H]1[C@@](O)(C(=O)OC)[C@H](OC(C)=O)[C@]4(CC)C=CCN5CC[C@]31[C@@H]54)C2 [Vinorelbine] (25.6755 µM)
fraction of cells in G1 phase: 0.481

Cn1cnc([N+](=O)[O-])c1Sc1ncnc2[nH]cnc12 [Azathioprine] (72.1241 µM)
fraction of cells in G1 phase: 0.465

CC[C@H]1OC(=O)[C@H](C)[C@@H](O[C@H]2C[C@@](C)(OC)[C@@H](O)[C@H](C)O2)[C@H](C)[C@@H](O[C@@H]2O[C@H](C)C[C@H](N(C)C)[C@H]2O)[C@](C)(O)C[C@@H](C)CN(C)[C@H](C)[C@@H](O)[C@]1(C)O [Azithromycin] (26.7021 µM)
fraction of cells in G1 phase: 0.471

Nc1ncnc2c1ncn2[C@@H]1O[C@H](CO)[C@@H](O)[C@@H]1O [Vidarabine] (74.8374 µM)
fraction of cells in G1 phase: 0.481

CCN1CCC[C@H]1CNC(=O)c1c(OC)ccc(Br)c1OC [Remoxipride] (53.8681 µM)
fraction of cells in G1 phase: 0.525

CC(C)Nc1cccnc1N1CCN(C(=O)c2cc3cc(NS(C)(=O)=O)ccc3[nH]2)CC1 [Delavirdine mesylate] (43.8048 µM)
fraction of cells in G1 phase: 0.487

Cc1cc2c(s1)Nc1ccccc1N=C2N1CCN(C)CC1 [Olanzapine] (64.0123 µM)
fraction of cells in G1 phase: 0.527

O=C(O)c1cc(/N=N/c2ccc(S(=O)(=O)Nc3ccccn3)cc2)ccc1O [Sulfasalazine] (50.2008 µM)
fraction of cells in G1 phase: 0.517

O=C(O)/C=C/c1ccc(Cn2ccnc2)cc1 [Ozagrel] (87.6221 µM)
fraction of cells in G1 phase: 0.471

CC(C[N+](C)(C)C)OC(N)=O (stereo not drawn) [Carbamyl-beta-methylcholine Cl] (124.05 µM)
fraction of cells in G1 phase: 0.5

COC(=O)N/N=C/c1c[n+]([O-])c2ccccc2[n+]1[O-] [Carbadox] (76.2699 µM)
fraction of cells in G1 phase: 0.414

CN(C)CCc1c[nH]c2ccc(C[C@H]3COC(=O)N3)cc12 [zolmitriptan] (65.9179 µM)
fraction of cells in G1 phase: 0.474

Source: the supplement of paper PMC3342239
